Screening results deposited in PubChem by National Center for Advancing Translational Sciences (NCATS).
SMN2 splice enh: increases expression of the SMN2 splice variant. Potency, µM (highest dose often 46.1 µM), inactives show top-dose activity change, positive = activation, most hits filed as activators. HEK293 SMN2-luciferase splicing reporter, luminescence, 30-36 h. actives 2.8% (n = 210,000); also: % of control where 0% means no effect; nearly all actives have a fitted effect of over 55% in size
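qHTS luciferase splicing reporter: luminescence rises when SMN2 exon 7 is included in transfected HEK293 cells. Compound exposure lasted 30-36 h at 37C, with 4.5 mM final sodium butyrate as control, followed by a ONE-Glo read.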
ELG1 DNA repair: inhibitors of ELG1-dependent DNA repair in HEK293T cells | HEK293T ELG1-luciferase reporter, luminescence, 16 h; DNA damage induced by 5-fluorouridine | Potency, µM (top dose mostly 46.1 µM), without a hit: at the top dose activity change, negative = inhibition, most hits filed as inhibitors | actives 2.3% (n = 330,000) | AID 504467; also: % is scaled to controls: 0 for no effect and ±100 for the full control effect; nearly all actives have a fitted effect of over 55% in size
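5-Fluorouridine DNA damage + compound/DMSO, 2,000 cells/well, 16 h, 37 °C/5% CO2. ONE-Glo, 30 min RT, luminescence. Readout = decrease in reporter signal.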
Rab9 promoter act: activators of Rab9 promoter; actives 2.8% (n = 320,000); Huh7 Rab9 promoter-luciferase reporter, luminescence, 24 h; Potency, µM (titrated, usually from 9.22 µM), inactives show top-dose activation, negative = inhibition, actives largely listed as activators; AID 485297; also: % of control where 0% means no effect; nearly all actives have a fitted effect of over 60% in size
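Luminescence read-out: Huh7 cells stably expressing Rab9-luciferase, treated 24 h with compound at 37 °C, then lysed with luciferase reagent for 10 min at ambient before reading.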
ELG1 genotox: inducers of genotoxicity in HEK293T ELG1-luciferase cells; Potency, µM (titrated, usually from 46 µM), for inactives: top-dose activity change, positive = activation, actives largely listed as activators; HEK293T ELG1-luciferase reporter, luminescence, 16 h; actives 1.3% (n = 330,000); also: % of control where 0% means no effect; nearly all actives have a fitted effect of over 60% in size
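After overnight (16 hr) compound treatment at 37 °C, ELG1-luciferase HEK293T cells were lysed with ONE-Glo; luminescence quantified 30 min later at room temperature.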
FLuc counter: counter-screen for miR-21 project: firefly luciferase inhibitors or activators; actives 6.9% (n = 360,000); purified FLuc, Km substrates, luminescence inhibition; P08659; Potency, µM (doses to about 57.5 µM), without a hit: at the highest dose activity change, negative = inhibition, actives largely listed as inhibitors;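 also: plate controls were vehicle for no effect and reference inhibitor for full effect; nearly all actives have a fitted effect of over 55% in size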
Target sequence (P08659 whole entry, looked up): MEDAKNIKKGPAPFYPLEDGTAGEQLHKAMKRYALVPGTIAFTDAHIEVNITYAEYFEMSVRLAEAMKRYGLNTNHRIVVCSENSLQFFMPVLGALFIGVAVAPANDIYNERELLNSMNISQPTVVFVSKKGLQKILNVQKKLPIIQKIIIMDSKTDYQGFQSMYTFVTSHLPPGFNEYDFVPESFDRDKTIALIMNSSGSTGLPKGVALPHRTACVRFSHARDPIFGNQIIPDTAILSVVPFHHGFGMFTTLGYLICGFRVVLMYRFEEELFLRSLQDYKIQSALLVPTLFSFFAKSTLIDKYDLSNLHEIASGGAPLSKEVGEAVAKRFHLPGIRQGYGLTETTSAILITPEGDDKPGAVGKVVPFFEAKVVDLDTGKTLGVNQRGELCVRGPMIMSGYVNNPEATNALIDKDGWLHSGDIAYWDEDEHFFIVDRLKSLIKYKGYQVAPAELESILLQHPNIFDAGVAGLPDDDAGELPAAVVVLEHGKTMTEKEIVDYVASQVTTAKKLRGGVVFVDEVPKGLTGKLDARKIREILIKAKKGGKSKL
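Purified P. pyralis luciferase, 10 nM final, with Km-level 10 uM D-luciferin and 10 uM ATP in 50 mM Tris acetate pH 7.5, 10 mM Mg acetate, 0.01% Tween-20, 0.05% BSA; 6-point qHTS titration about 60 µM downward; luminescence read.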
NPC1 prom act: activators of NPC1 promoter | AID 485313 | Huh7 NPC1 promoter luciferase reporter, 24 h | actives 2.4% (n = 320,000) | Potency, µM (top dose mostly 9.22 µM), without a hit: at the highest dose activation, usual class: activators; also: % of control where 0% means no effect; nearly all actives have a fitted effect of over 60% in size
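NPC1 promoter–luciferase Huh7 cells; 24 h compound; luminescence.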
* hit, by the source's call; ? = inconclusive; · = not tested or not shown; ! = repeats disagree; [ ] = remark or other dose. A selection: hits, their analogues and other compounds. The true share with any hit is near 9.2%. Calls follow the shape of the dose curve; as a rule, active = well fitted curve in the direction sought with a large enough effect; inconclusive = small, poorly fitted or top-dose-only effect, or another doubt; inactive = no such curve, though single readings can be large; an effect the other way counts as inactive or inconclusive. Potency is read from the fitted curve at half-maximal effect.

SMILES	SMN2 splice enh	ELG1 DNA repair	Rab9 promoter act	ELG1 genotox	FLuc counter	NPC1 prom act
Cc1cccc(C)c1OCC(=O)Nc1ccc2c(c1)OCCO2	·	?	17%	?	?	13%
CCc1c(C#N)sc(C(N)=O)c1CC	·	10µM*	-2%	-7%	0%	-1%
CC(OC(=O)Cc1ccccc1[N+](=O)[O-])C(=O)Nc1ccc(Cl)cn1 (stereo unspecified)	·	2%	-7%	0%	-2%	-1%
CC(=O)c1cccc(NC(=O)CCc2nnc3ccc(NCc4ccc5c(c4)OCO5)nn23)c1	·	24%	0%	0%	-1%	-5%
Cc1cc(N(CCO)CCO)ccc1N=Nc1cc(F)ccc1F	?	?	?	?	24µM*	?
Cn1c(=O)c2c(ncn2Cc2cc(-c3ccccc3)no2)n(C)c1=O	·	18µM*	-2%	-6%	-2%	-8%
Cc1nc(NC(=O)c2ccc3c(c2)OCO3)ccc1Br	11µM*	?	3.5µM*	?	9.5µM*	3.2µM*
NC(=S)N/N=C/c1ccccc1	22%	17%	-10%	1%	0%	1%
CCc1ccc(NC(=O)C2CCCN(S(=O)(=O)c3ccc(F)cc3)C2)cc1 (stereo unspecified)	-8%	·	·	·	-7%	·
CCN(CC)c1ccc(/C=N/NC(=O)Cc2ccc(OC)c(OC)c2)cc1	·	-4%	-13%	1%	?	0%
CCOc1ccc2nc(NC(=O)c3cc(=O)c4cc(C)cc(C)c4o3)sc2c1	-1%	·	·	·	-5%	·
O=C(NCc1cccnc1)c1ccc(-c2ccc(Cl)cc2)o1	·	-2%	-1%	0%	?	-3%
CC(C)C1N(C(N)=S)N=CC1(C)C (stereo unspecified)	·	6%	-3%	-1%	-1%	-2%
COc1ccc(N2Cc3ccccc3C2=O)cc1	·	?	0.5µM*	1.8µM*	3.4µM*	?
c1nc(NC2CCNCC2)c2cc(-c3ccc4c(c3)OCO4)ccc2n1	-5%	·	·	·	·	·
COc1ccc(NC(=O)N2CC[C@@]3(CCCN(C(=O)c4ccc(OC)cc4)C3)C2)cc1	-8%	·	·	·	·	·
CCOC(=O)/C(=C\c1ccc(OC(F)F)cc1)C1=Nn2c(nnc2-c2ccc(Cl)cc2)SC1	-110%	12µM*	-21%	-20%	-15%	-18%
Cc1nc2c(-c3ccccc3)cnn2c(N)c1-c1ccccc1	·	?	16%	?	0.21µM*	?
CC(=O)/C(N=Nc1ccc(-n2ccc(C(F)(F)F)n2)cc1)=C(\C)O	·	-20%	-7%	4%	-21%	-4%
C/C(=N\NC(=O)c1ccccc1NC(=O)c1ccc(Cl)cc1)c1ccncc1	-60%	?	?	-23%	0.027µM*	?
COc1ccccc1NC(=O)COc1ccc(-c2nn(C)c(=O)c3ccccc23)cc1	-14%	16µM*	4%	-50%	0%	0%
CCC(NC(=O)CCc1c(C)c2cc3c4c(oc3cc2oc1=O)CCCC4)C(=O)O (stereo unspecified)	·	?	6%	6%	15µM*	-2%
Cc1cc(C)cc(C(=O)Nc2nnc(SCC(=O)NCC3CCCO3)s2)c1 (stereo unspecified)	·	8%	4%	4%	?	1%
Cc1nn(C)cc1S(=O)(=O)Nc1ccc2c(c1)OCCO2	-23%	?	-1%	?	?	-4%
Cc1ccc(SCC(=O)Nc2ccc(-c3nnc(-c4ccco4)o3)cc2)cc1	?	?	3.5µM*	?	3%	2.5µM*
SMILES	SMN2 splice enh	ELG1 DNA repair	Rab9 promoter act	ELG1 genotox	FLuc counter	NPC1 prom act
CC1CCc2c(sc(NC(=O)c3ccc(Cl)cc3Cl)c2C#N)C1 (stereo unspecified)	0%	·	·	·	4%	·
CC(=O)Oc1cc2cccc(OC(C)=O)c(=O)c2c(OC(C)=O)c1OC(C)=O	-12%	-8%	9%	20%	-3%	2%
C/C=C/c1ccc(OCC(=O)Nc2ccncc2)c(OC)c1	·	5%	-5%[1.84 µM]	17%	?	0%
CCCOc1ccc(N2C(=O)CC(N(CCc3ccc(OC)c(OC)c3)C(=S)Nc3ccccc3)C2=O)cc1 (stereo unspecified)	-20%	16µM*	-2%	-3%	-1%	-11%
CCCc1noc(-c2cccc([N+](=O)[O-])c2)n1	-5%	0%	-4%	1%	-8%	-3%
Cc1cccc(NC(=O)c2cc(=O)c3ccccc3o2)c1	·	?	1%[1.84 µM]	2%	?	18%
COc1ccc(/C=N\NC(=O)c2ccccc2)cc1COc1ccc(F)cc1	·	?	10%	-6%	-3%	-8%
CCC(=O)N1CCc2cc(Br)cc(S(=O)(=O)NCCc3cccc(C)c3)c21	·	·	·	·	-12%	·
CCc1ccc(Nc2cnn(-c3nc4ccccc4s3)c(=O)c2Cl)cc1	?	?	?	6%	12µM*	21%
O=C(c1cnn(C(=O)c2ccc(O)cc2)c1)c1ccccc1O	-6%	3%	0%	-4%	3.8µM*	2%
Cc1cc(C(=O)Nc2sc3c(c2C#N)CCC(C)C3)no1 (stereo unspecified)	14µM*	?	2µM*	2.1µM*	2.7µM*	1.8µM*
CC1CCN(C(=O)c2cccc(NC(=O)c3nsc4ccccc34)c2)CC1	·	·	·	·	3.4µM*	·
COc1ccc(CCn2c(C3CCCCC3)nc3c(c(=O)c4ccccc4n3C)c2=O)cc1	·	16µM*	0%	-8%	-1%	1%
